# From PubChem BioAssay
# Active and inactive are the calls of the source. Unless noted, how the calls were made is not given here.
# What was measured:
# [1] = tested on: Wnt5a (protein binding on small-molecule microarray); test: Wnt5a binders on small-molecule microarray, primary screen, biophysical, 635/667 nm fluorescence (AID 1142); conditions: 635 nm fluorescence, higher = more signal;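 further: fluorescence read at 667 nm with signal to noise per printed feature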
# [2] = cell viability in Huh7 cells, primary screen, cytotoxicity control for HCV replication inhibitor project, CellTiter-Glo luminescence, basal, 48 h (AID 1143); conditions: Huh7 HCV replicon, higher = more signal, called active from +8 up or from −8 down;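 further: Huh7 hepatoma cells carrying a hepatitis C replication reporter with no stimulus; test concentration not given here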
# [3] = P. aeruginosa biofilm formation inhibitors, primary screen, PAO1 strain, BacTiter-Glo luminescence, LB-PBS (AID 1144); conditions: 12 h, higher = more signal
# [4] = CREB reporter modulators without forskolin, primary screen, cell-based, PC12, CRE-LacZ reporter, unstimulated (AID 1145); conditions: no forskolin, luminescence, 4.5 h, higher = more signal, called active from +8 up or from −8 down
# [5] = CREB reporter modulators under forskolin, primary screen, cell-based, PC12, CRE-LacZ reporter, forskolin-stimulated (AID 1146); conditions: luminescence, 4.5 h, higher = more signal, called active from +8 up or from −8 down;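 further: PC12 cells with 6xCRE LacZ reporter stimulated by forskolin 10 µM; beta-galactosidase reporter signal reflecting CREB driven transcription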
# [6] = molecular target: Streptavidin (Streptomyces avidinii) (UniProt P22629); test: streptavidin binders on small-molecule microarray, primary screen, artefact control for SMM compound annotation, biophysical, 635/667 nm fluorescence (AID 1147); conditions: streptavidin binding, higher = more signal;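 further: signal reflects streptavidin binding to arrayed compounds as a control protein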
# [7] = small-molecule binders of probe aInhba, primary screen, biochemical, small-molecule microarray, 635/667 nm fluorescence (AID 1148); conditions: higher = more signal;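 further: score merges 667nm spot fluorescence with signal-to-noise for antibody binding to printed compounds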
# Torsin-1A (Homo sapiens) [8] = molecular target: Torsin-1A (Homo sapiens) (UniProt O14656); test: torsin A binders from cell lysate, primary screen, small-molecule microarray, wild-type, 635/667 nm (AID 1149); conditions: COS7 hTOR1A-WT lysate, 635 nm fluorescence, higher = more signal
# Torsin-1A (Homo sapiens) [9] = molecular target: Torsin-1A (Homo sapiens) (UniProt O14656); test: small-molecule binders of mutant TOR1A in lysate, primary screen, cell lysate, small-molecule microarray, COS7 lysate, 635/667 nm fluorescence (AID 1150); conditions: COS7 hTOR1A mutant lysate, 635 nm fluorescence, higher = more signal;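 further: score pools 667 nm emission and signal to noise measuring lysate protein binding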
# [10] = tested on: Sonic hedgehog protein (Shh); test: small-molecule binders of Shh protein, primary screen, biochemical, small-molecule microarray, 635/667 nm fluorescence (AID 1151); conditions: small-molecule microarray binding, 635 nm fluorescence; higher = more signal;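 further: Shh protein binding to compounds spotted on small-molecule microarray slides; score combines spot fluorescence intensity with signal-to-noise across triplicate slides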
# [11] = E. coli DRC41 culture turbidity changes, primary screen, E. coli filamentation inducer project, strain DRC41, OD650, 48 h (AID 1152);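 further: E. coli MC1000 strain DRC41 lacking acrAB efflux pump and sulA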; conditions: E. coli DRC41 (acrAB sulA), higher = more signal, called active from +8 up or from −8 down
# [12] = small-molecule binders of probe aLefty1, primary screen, biochemical, small-molecule microarray, 635/667 nm fluorescence (AID 1153); conditions: higher = more signal;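 further: score merges spot fluorescence with signal-to-noise ratio from the scanned slide images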
# [13] = PSAC antagonists in infected red cells, primary screen, cell-based, P. falciparum Indochina, OD700, 1 h (AID 1154); conditions: P. falciparum Indochina infected RBC osmotic lysis, higher = more signal, called active from +8 up or from −8 down
# [14] = PSAC antagonists in infected red cells, primary screen, cell-based, P. falciparum Indochina, OD700, 2 h (AID 1155);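 further: lysis reports solute entry through the parasite surface anion channel PSAC; channel blockers reduce lysis of infected cells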; conditions: P. falciparum Indochina infected erythrocytes, osmotic lysis OD700; higher = more signal, called active from +8 up or from −8 down
# [15] = osmotic lysis modulators in infected erythrocytes, primary screen, PSAC antagonist project, cell-based, P. falciparum Indochina, OD700, 3 h (AID 1156); conditions: higher = more signal, called active from +8 up or from −8 down
# [16] = PSAC antagonists in infected red cells, primary screen, cell-based, P. falciparum Indochina, OD700, 18 h (AID 1157); conditions: P. falciparum Indochina infected erythrocytes, osmotic lysis OD700, 18 h; higher = more signal, called active from +8 up or from −8 down
# [17] = modulators of S6 phosphorylation in cells, primary screen, cell-based, A549, cytoblot, luminescence, serum-stimulated (AID 1158); conditions: A549 phospho-S6 cytoblot, 5 h, higher = more signal;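 further: serum-stimulated A549 lung adenocarcinoma cells; signal is phosphorylated S6 detected by cytoblot immunostaining with HRP secondary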
# [18] = molecular target: NADPH oxidase 2 (Homo sapiens) (UniProt P04839); test: NOX2-dependent H2O2 signal modulators, primary screen, NOX inhibitor project, cell-based, HEK293-NOX2, PMA-stimulated, Amplex Red fluorescence (AID 1159); conditions: 45 min, higher = more signal, called active from +8 up or from −8 down; further: test concentration not given here
# [19] = molecular target: NADPH oxidase 4 (Homo sapiens) (UniProt Q9NPH5); test: NOX4-dependent H2O2 signal modulators, primary screen, NOX inhibitor project, cell-based, HEK293-NOX4, tetracycline-induced, Amplex Red fluorescence (AID 1160); conditions: 45 min, higher = more signal, called active from +8 up or from −8 down
# [20] = molecular target: NADPH oxidase 5 (Homo sapiens) (UniProt Q96PH1); test: NOX5-dependent H2O2 signal modulators, primary screen, NOX inhibitor project, cell-based, HEK293-NOX5, Amplex Red fluorescence (AID 1161); conditions: HEK293-NOX5, ionomycin, 45 min, higher = more signal
# NADPH oxidase 5 (Homo sapiens), sequence (Q96PH1 whole entry, looked up): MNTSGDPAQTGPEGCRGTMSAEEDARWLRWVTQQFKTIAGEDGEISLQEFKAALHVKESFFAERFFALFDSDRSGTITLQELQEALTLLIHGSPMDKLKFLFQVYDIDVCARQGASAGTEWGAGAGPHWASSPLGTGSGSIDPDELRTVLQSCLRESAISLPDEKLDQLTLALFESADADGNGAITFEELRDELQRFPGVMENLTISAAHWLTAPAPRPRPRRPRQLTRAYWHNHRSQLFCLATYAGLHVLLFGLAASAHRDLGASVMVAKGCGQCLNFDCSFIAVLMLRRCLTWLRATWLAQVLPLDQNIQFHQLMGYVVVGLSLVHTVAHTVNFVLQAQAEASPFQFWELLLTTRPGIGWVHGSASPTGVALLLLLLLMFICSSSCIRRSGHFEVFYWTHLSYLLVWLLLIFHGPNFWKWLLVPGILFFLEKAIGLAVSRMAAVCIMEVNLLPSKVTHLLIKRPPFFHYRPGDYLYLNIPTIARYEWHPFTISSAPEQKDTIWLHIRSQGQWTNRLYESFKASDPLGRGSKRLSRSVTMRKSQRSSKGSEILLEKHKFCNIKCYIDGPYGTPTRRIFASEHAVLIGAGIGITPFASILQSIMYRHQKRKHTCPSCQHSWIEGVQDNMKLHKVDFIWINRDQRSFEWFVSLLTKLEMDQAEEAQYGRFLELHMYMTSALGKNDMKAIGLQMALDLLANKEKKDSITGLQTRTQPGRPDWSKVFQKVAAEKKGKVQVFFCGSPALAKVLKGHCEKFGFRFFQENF
# NADPH oxidase 4 (Homo sapiens), sequence (Q9NPH5 whole entry, looked up): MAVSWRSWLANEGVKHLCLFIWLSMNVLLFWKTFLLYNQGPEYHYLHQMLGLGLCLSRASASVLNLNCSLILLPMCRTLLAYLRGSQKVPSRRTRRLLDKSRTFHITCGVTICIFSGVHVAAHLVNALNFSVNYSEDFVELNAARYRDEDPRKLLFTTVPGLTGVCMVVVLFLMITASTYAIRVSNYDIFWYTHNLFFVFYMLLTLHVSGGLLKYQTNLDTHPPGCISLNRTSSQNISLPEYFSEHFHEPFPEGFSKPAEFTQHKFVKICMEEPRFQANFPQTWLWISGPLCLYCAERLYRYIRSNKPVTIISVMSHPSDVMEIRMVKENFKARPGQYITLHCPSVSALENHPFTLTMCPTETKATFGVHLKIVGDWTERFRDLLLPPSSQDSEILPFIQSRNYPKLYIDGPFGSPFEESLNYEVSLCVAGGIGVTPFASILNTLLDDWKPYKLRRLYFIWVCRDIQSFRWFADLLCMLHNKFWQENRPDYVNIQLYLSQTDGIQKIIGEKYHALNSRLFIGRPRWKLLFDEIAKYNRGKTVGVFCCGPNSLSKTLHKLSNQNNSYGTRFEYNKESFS
# Streptavidin (Streptomyces avidinii), sequence (P22629 whole entry, looked up): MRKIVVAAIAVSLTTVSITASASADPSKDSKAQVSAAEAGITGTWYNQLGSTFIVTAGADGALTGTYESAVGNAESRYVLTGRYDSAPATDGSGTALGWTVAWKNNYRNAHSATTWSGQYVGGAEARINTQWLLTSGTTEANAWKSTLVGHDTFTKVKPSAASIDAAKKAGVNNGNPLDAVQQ
# Torsin-1A (Homo sapiens), sequence (O14656 whole entry, looked up): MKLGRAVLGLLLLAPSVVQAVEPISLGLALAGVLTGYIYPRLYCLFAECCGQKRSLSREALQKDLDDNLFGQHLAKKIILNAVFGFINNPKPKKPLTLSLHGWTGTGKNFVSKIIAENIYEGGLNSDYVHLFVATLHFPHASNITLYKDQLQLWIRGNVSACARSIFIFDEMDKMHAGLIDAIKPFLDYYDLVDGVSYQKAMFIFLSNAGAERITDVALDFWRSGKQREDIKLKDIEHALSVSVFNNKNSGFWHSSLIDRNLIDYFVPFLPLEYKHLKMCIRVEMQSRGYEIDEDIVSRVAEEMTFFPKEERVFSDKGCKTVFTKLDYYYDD
# NADPH oxidase 2 (Homo sapiens), sequence (P04839 whole entry, looked up): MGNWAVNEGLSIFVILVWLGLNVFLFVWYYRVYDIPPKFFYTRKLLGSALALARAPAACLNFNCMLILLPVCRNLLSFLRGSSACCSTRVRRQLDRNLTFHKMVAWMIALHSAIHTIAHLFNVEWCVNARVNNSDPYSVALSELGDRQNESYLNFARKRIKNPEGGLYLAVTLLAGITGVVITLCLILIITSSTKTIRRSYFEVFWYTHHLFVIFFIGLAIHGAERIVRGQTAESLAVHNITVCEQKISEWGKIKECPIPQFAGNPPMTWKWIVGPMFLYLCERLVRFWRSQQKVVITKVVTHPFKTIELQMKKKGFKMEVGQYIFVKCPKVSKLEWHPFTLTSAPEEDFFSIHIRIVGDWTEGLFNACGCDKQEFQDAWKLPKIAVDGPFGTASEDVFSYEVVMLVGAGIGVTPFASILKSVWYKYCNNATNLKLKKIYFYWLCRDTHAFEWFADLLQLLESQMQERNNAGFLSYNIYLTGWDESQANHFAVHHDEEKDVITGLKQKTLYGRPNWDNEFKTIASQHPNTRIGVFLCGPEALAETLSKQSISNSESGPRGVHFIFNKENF
Compound,composite z-score [1],z-score [2],z-score [3],z-score [4],z-score [5],composite z-score [6],composite z-score [7],composite z-score (Torsin-1A (Homo sapiens) [8]),composite z-score (Torsin-1A (Homo sapiens) [9]),composite z-score [10],z-score [11],composite z-score [12],z-score [13],z-score [14],z-score [15],z-score [16],z-score [17],z-score [18],z-score [19],z-score [20]
CCN1C(=O)[C@H]2[C@H]3[C@H](O)[C@H](O)CC(=NNC(=O)OCc4ccccc4)[C@@H]3CC[C@H]2C1=O,0.0743,0.235 (inactive),0.511 (inactive),-0.746 (inactive),-0.506 (inactive),0.131,-0.0986,-0.425,0.151,0.475,-0.0098 (inactive),0.122,-0.0022 (inactive),-0.51 (inactive),-0.698 (inactive),-0.0637 (inactive),-0.376,0.424 (inactive),0.525 (inactive),0.296
C=CC[C@@H]1C=C[C@H](ON=C[C@@H](NS(=O)(=O)c2ccc(C)cc2)[C@H](C)C=CCC(=O)OC)[C@@H](CO)O1,-0.116,0.182 (inactive),1.33 (inactive),0.848 (inactive),0.983 (inactive),-0.407,0.138,0.359,0.634,0.416,0.171 (inactive),-0.191,1.16 (inactive),0.278 (inactive),0.0436 (inactive),0.343 (inactive),-0.738,-0.0272 (inactive),0.118 (inactive),-0.286
CCOC(=O)CCN1C(=O)[C@H]2[C@H]3[C@H](O)[C@H](O)CC(=NO[C@@H]4O[C@H](CO)[C@@H](O)[C@H](O)[C@H]4O)[C@@H]3CC[C@H]2C1=O,0.231,-0.784 (inactive),1.24 (inactive),-0.748 (inactive),1.17 (inactive),0.036,0.0173,1.87,1.12,1.62,0.998 (inactive),0.121,3.62 (inactive),0.155 (inactive),1.31 (inactive),0.82 (inactive),-0.235,-2.95 (inactive),0.332 (inactive),-2.16
CCOC(=O)CCN1C(=O)[C@H]2[C@@H]3C(=CC[C@H]2C1=O)C(=O)[C@H]1O[C@H]1[C@H]3O,-0.544,-5.94 (inactive),0.737 (inactive),0.79 (inactive),28.7 (active),-0.7,-0.253,-0.47,0.914,-0.87,0.244 (inactive),-0.284,3.05 (inactive),0.673 (inactive),0.587 (inactive),0.254 (inactive),0.642,0.955 (inactive),0.35 (inactive),0.38
